In ChEMBL document CHEMBL1157539, “Thousands of chemical starting points for antimalarial lead identification” (Nature, 2010):

Legend:
Format in all cases: functional
Plasmodium falciparum [1] = experiment: GSK_TCMDC: Inhibition of Plasmodium falciparum 3D7 in whole red blood cells, using parasite LDH activity as an index of growth. Test compounds present at 2uM
Plasmodium falciparum [2] = experiment: GSK_TCMDC: Inhibition of Plasmodium falciparum Dd2 in whole red blood cells, using parasite LDH activity as an index of growth. Test compounds present at 2uM
HepG2 = experiment: GSK_TCMDC: Percent inhibition of human HepG2 cell line. Test compounds present at 10uM.

Row | Structure (SMILES) | Inhibition (Plasmodium falciparum [1]) [%] | Inhibition (Plasmodium falciparum [2]) [%] | Inhibition (HepG2) [%]
1 | COc1ccc(Nc2nccc(N3CCC(NC(=O)c4cc5ccccc5s4)C3)n2)cc1 (stereo not drawn) | 99 | 86 | 1
2 | OCCCCCCNc1ccnc2[nH]c3ccc(I)cc3c12 | 100 | 61 | 27
3 | Cc1cccc2nc(-c3ccc(-c4cccc(CNCCN5CCNCC5)c4)cc3)[nH]c12.O=C(O)C(F)(F)F | 85 | 2 | 9
4 | CCn1c(-c2nonc2N)nc2c(-c3ccc(CO)o3)ncc(OCCCN)c21.O=C(O)C(F)(F)F | 93 | 97 | 0
5 | Oc1c(Br)cc2oc3c(c2c1CNCc1ccccc1)CCCC3 | 99 | 74 | 0
6 | Cc1cccc2nc(-c3ccc(-c4ccc(CN5CCN(c6ccncc6)CC5)cc4)s3)[nH]c12.O=C(O)C(F)(F)F | 100 | 98 | 85
7 | CC(O)CNc1nc2ccccc2n1CC(=O)Nc1cccc(C(=O)Nc2cccc(C(F)(F)F)c2)c1 (stereo not drawn) | 99 | 95 | 2
8 | COc1ccc(CCn2c(=N)c(C(=O)NCc3ccccc3)cc3c(=O)n4cccc(C)c4nc32)cc1 | 100 | 37 | 29
9 | O=C(Nc1cccc(-c2ccc(-c3nc4cc(F)ccc4[nH]3)cc2)c1)c1ccncc1 | 100 | 96 | 52
10 | CC(C)NCc1cccc(-c2cccc(NC(=O)c3ccc(C#N)cc3)c2)c1.O=C(O)C(F)(F)F | 97 | 20 | 18
11 | O=C(c1ccc(F)c(F)c1)N1CCOC(CCN2CCC(c3ccccc3)CC2)(c2ccc(Cl)c(Cl)c2)C1 (stereo not drawn) | 89 | 75 | 51
